# AI-2 QS mod = modulators of Vibrio harveyi AI-2 quorum sensing system. 300,000 compounds, 0.4% hits. Vibrio harveyi JMH597 AI-2 luminescence/OD600 ratio, 9 h; active compounds read low; strain lacks LuxN and CqsS sensors; 0 = neutral-control median. activity change, % at 7.5 µM; in the data active means activity change below about -75%, passing the limit was not always enough;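 further: luminescence divided by OD600 gain over 9 h not by final OD600 alone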
# CHT block = inhibitors of human choline transporter CHT | CHT-expressing cells, membrane potential dye, choline response; active compounds read low | AID 488975 | B-score at 10 µM | Q9GZV3 | 310,000 compounds, 0.86% hits;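 active means B-score over 3 SD under the library average, and starting fluorescence ratio not unusually high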;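 further: choline stimulus applied at its EC90 after an EC20 pre-addition; B-score computed on integrated fluorescence ratio after choline addition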
# ALR inh = inhibitors of human sulfhydryl oxidase ALR; inhibition, % (test concentration not listed); 290,000 compounds, 3.8% hits; purified ALR, DTT oxidation, H2O2 HRP-luminol luminescence;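 active means mean replicate inhibition above about 79%, with every replicate also reaching it, limit read from the data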
# Target sequence (P55789 whole entry, looked up): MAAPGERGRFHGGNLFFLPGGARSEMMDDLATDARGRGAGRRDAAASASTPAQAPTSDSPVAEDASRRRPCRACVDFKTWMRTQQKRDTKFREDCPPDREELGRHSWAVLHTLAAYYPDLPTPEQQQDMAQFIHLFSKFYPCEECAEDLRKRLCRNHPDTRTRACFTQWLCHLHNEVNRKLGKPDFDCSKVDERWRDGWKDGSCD
# CHT PAM = allosteric activators of human choline transporter CHT; 310,000 compounds, 0.49% hits; CHT-expressing cells, membrane potential dye, choline EC20; active compounds read high; LV-AA mutant CHT in HEK293 cells; B-score at 10 µM;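 active means initial fluorescence not abnormally high and integrated response B-score, plate-corrected, over 3 SD above library mean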
# PREPL inhibitor = inhibitors of human prolyl oligopeptidase-like enzyme PREPL | recombinant PREPL, fluorescence polarization activity-based probe | inhibition, % at 5.96 µM | 320,000 compounds, 0.68% hits | AID 2751; in the data active means inhibition above about 43%;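 further: 0% = enzyme with DMSO and 100% = wells lacking enzyme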
# * = called active by the depositor; i = inactive; ? = inconclusive; . = no result given. Sampled rows, rich in hits. Any-hit rate of the full collection: about 5%.
SMILES,AI-2 QS mod,CHT block,ALR inh,CHT PAM,PREPL inhibitor
CC(C)c1ccc(NC2CCCN(C(=O)c3cscn3)C2)cc1 (stereo not given),7,i,99*,i,.
COc1ccccc1-c1n[nH]c(=S)n1-c1ccccc1,10,i,93*,i,11
CCOC(=O)c1sc2ncnc(N3CCN(C(=O)OCC)CC3)c2c1C,23,i,-52,i,-3
O=C1/C(=C/c2ccc(O)c(O)c2)Oc2cc(O)ccc21,.,i,98*,i,3
C=CCn1c(C(c2ccccc2)c2ccccc2)n[nH]c1=S,28,i,.,i,-5
O=C(O)c1ccc(-c2ccco2)n1Cc1ccccc1,15,i,99*,i,11
CC(C)n1cnc2cc(NC(=O)c3ccco3)ccc21,13,i,-8,i,22
Cc1cc(C)c(NC(=O)CSc2ccc3nnc(CCNC(=O)c4ccccc4)n3n2)c(C)c1,-2,i,-3,i,-4
COc1ccc(C)cc1S(=O)(=O)N1CCCC(C(=O)N2CCN(c3ccccc3)CC2)C1 (stereo not given),-10,i,23,i,28
CCOC(=O)NC(=O)COC(=O)CCCSc1nc2ccccc2s1,39,i,93*,i,7
COC(=O)c1cc(NC(=O)CSC2=NCCS2)cc(C(=O)OC)c1,16,i,98*,i,-4
NC(=S)NNC(=O)c1cccc(Cl)c1,15,i,40,i,14
COc1cc(/C=N/N2C(=O)c3ccccc3C2=O)ccc1O,10,i,46,i,-4
Cc1ccc2nc(-c3ccc(-c4ccccn4)s3)cn2c1,11,i,-7,i,4
COc1ccc(CNc2ccccc2)cc1Br,-13,i,83*,i,15
COC(=O)c1ccc(Cn2c(O)c(N=NC(N)=S)c3ccccc32)o1,6,i,2,i,-2
Cc1cccc(OCc2nnc(SCC(=O)Nc3cccc(C(=O)N4CCOCC4)c3)o2)c1C,15,i,.,i,15
COc1ccc(/C=C(\NC(=O)c2ccccc2)C(=O)OC[C@@H]2CCC[N+]3(C)CCCCC23)cc1OC (stereo not given in full),-3,i,.,i,15
COc1ccc(Br)cc1-c1nc(CCl)cs1,9,i,95*,i,0
Cc1[nH]c2c(C)cccc2c1CN1CCC(CO)(Cc2ccccc2)CC1,30,i,2,i,-3
CC(C)c1ccc(N(C(=O)c2ccc3c(c2)OCO3)C2C=CS(=O)(=O)C2)cc1 (stereo not given),28,i,32,i,10
Cc1ccc2c(c1)N(C(=O)CCC(=O)N1CCOCC1)CCO2,15,i,-6,i,-10
O=C(Nc1nnc(-c2ccc(F)cc2)o1)c1ccco1,7,i,96*,i,17
CCC1C(=O)N=C(SCC(=O)Nc2ccc(C(=O)OC)cc2)NC1=O (stereo not given),27,i,99*,i,-2
Cc1ccc(C2(C)NC(=O)N(CC(=O)Nc3ccc(S(=O)(=O)Nc4nccs4)cc3)C2=O)cc1 (stereo not given),20,i,96*,i,-6
SMILES,AI-2 QS mod,CHT block,ALR inh,CHT PAM,PREPL inhibitor
CC(=O)n1c2ccccc2c2nc(NC(C)C)sc21,17,i,99*,i,9
Clc1ccc(C[n+]2cc(-c3ccccc3)n3c2CCCCC3)c(Cl)c1,25,i,.,i,21
CC1Cc2cc(/C=C3/SC(=S)NC3=O)ccc2O1 (stereo not given),6,i,?,i,8
COc1ccc(CCNC(=O)COC(=O)c2cncc(Br)c2)cc1OC,.,.,-12,.,2
C=CCNC(=S)NNC(=O)c1cc(O)ccc1O,4,i,99*,i,16
O=[N+]([O-])c1ccc(CN2CCSCC2)cc1,7,i,5,i,6
CC(C)(CO)[C@@H](O)C(=O)NCCC(=O)O,.,i,-9,i,-8
CCc1nc(N=C(N)N)nc2ccccc12,34,i,-14,i,1
CC(C)CN(CCC(=O)O)CC(C)C,26,i,-12,i,1
CN=c1scc(C)n1/N=C/c1cc(Br)c(O)c(OC)c1,5,i,99*,i,1
COc1ccccc1-c1nnc(SCC(=O)Nc2ccc(S(N)(=O)=O)cc2)n1N,22,i,-5,i,-2
Cc1cc(N/N=C/c2ccco2)c2ccccc2n1,11,i,77*,i,-2
COc1ccc(OCC(=O)N/N=C(\C)c2ccc(OC)cc2)cc1,94,i,.,i,12
CC(=O)N1CCC(c2c[nH]c3ccccc23)CC1,20,i,96*,i,-4
Cc1cc(/C=N/NC(=O)c2ccccc2F)c(C)n1-c1ccccc1,17,-6.3*,-2,i,1
CCN(CC)C(=O)CSC1=N/C(=C/c2ccco2)C(=O)N1c1ccc(OC)c(Cl)c1,16,i,98*,i,14
Cc1cccc2nc(-c3ccco3)c(Nc3ccc4c(c3)OCO4)n12,21,i,99*,i,-17
CCCCCCCCCCCC(=O)NC1CCS(=O)(=O)C1 (stereo not given),4,i,-36,i,-1
CCN(CC)CCn1c2c(c(SCC(=O)Nc3cccc(C(C)=O)c3)nc1=O)CCCC2,25,.,.,.,.
Cc1ccc(NC(=O)OCCN2CCN(Cc3ccccc3)CCC2=O)cc1,11,i,92*,i,-5
Cc1ccc(Nc2ccc(N)cc2S(=O)(=O)O)cc1,7,i,100*,i,18
Cc1onc(-c2ccccc2Cl)c1C(=O)N1CCN=C1SCc1cccnc1,0,i,99*,i,4
Cc1cnc(C(=O)OCC(=O)N2CC(C)CC(C)C2)cn1 (stereo not given),.,.,-11,.,7
CC(=O)N1CCC(=NNC(=O)c2cccs2)CC1,16,i,77*,i,-8
O=C(Cc1ccccc1)N1CCN=C1SCc1cccc([N+](=O)[O-])c1,16,i,98*,i,28
O=C(NNc1ccccc1)C(CCO)C(=O)NNc1ccccc1,11,i,98*,i,-1
CN(C)c1ccc(/C=N/NC(=O)c2sccc2-n2cccc2)cc1,19,i,99*,i,2

# Screens from PubChem.
